Values joined by “and” are separate entries in the source; they are usually repeats but may differ in a detail not shown here. Equal entries are not always repeated.
What was measured:
Assay type in all cases: functional
[1] = molecular target: Solute carrier family 2, facilitated glucose transporter member 1 (Homo sapiens) (UniProt P11166); test: ST_JUDE_LEISH: Cytotoxicity at 2uM final concentration against transgenic Leishmania Mexicana promastigotes LmGLUT1 that are glucose transport deficient and complemented with the human glucose transporter GLUT1. Activity is measured by DNA content using SYBR green in vitro
Sequence of Solute carrier family 2, facilitated glucose transporter member 1 (Homo sapiens) (P11166 whole entry): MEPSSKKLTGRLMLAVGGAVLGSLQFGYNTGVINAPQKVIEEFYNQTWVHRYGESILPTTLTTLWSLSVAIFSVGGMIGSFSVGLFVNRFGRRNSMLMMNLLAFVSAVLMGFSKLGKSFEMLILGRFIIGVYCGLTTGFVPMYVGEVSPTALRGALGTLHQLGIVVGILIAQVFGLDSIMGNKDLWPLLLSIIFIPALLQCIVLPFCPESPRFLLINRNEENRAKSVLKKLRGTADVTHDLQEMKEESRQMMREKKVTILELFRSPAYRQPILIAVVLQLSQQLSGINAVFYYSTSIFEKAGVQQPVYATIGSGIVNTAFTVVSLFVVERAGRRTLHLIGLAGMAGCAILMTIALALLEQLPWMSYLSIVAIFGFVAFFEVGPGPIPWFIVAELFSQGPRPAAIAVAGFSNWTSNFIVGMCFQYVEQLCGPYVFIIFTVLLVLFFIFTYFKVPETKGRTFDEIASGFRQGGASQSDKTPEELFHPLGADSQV

[2] = molecular target: Hexose transporter 1 (Plasmodium falciparum) (UniProt O97467); test: ST_JUDE_LEISH: Cytotoxicity at 2uM final concentration against transgenic Leishmania Mexicana promastigotes LmPfHT that are glucose transport deficient and complemented with the Plasmodium falciparum hexose transporter. Activity is measured by DNA content using SYBR green in vitro
[3] = molecular target: Glucose transporter (Leishmania mexicana) (UniProt O61059); test: ST_JUDE_LEISH: Cytotoxicity at 2uM final concentration against transgenic Leishmania Mexicana promastigotes LmGT2 that are glucose transport deficient and complemented with the L. Mexicana glucose transporter 2. Activity is measured by DNA content using SYBR green in vitro

Row | Compound | inhibition [1] | inhibition [2] | inhibition [3]
1 | COc1ccc(CCC(C)(C)NCC(O)c2cccc(C(F)(F)F)c2)cc1 (stereo unspecified) | 3.28% | 3.58% | 5.12%
2 | Cc1ccc(S(=O)(=O)NC2CCN(CCNC(=O)Nc3cc(C)nc4ccccc34)C2)cc1 (stereo unspecified) | 4.78% | 4.12% | 0.31%
3 | O=C(Nc1nccs1)c1sc2ccccc2c1O | 3.63% | 2.26% | 1.45%
4 | O=C(c1ccc([N+](=O)[O-])o1)N1CCC(c2cn(Cc3cccc(F)c3)c3ccccc23)CC1 | 50.1% | 50.9% | 10.2%
5 | Cc1ccccc1C1CCN(C2CCC(NC(=O)/C=C/c3cc(F)ccc3C(F)(F)F)CC2)CC1 (stereo unspecified) | 0.1% | -0.94% | 1.99%
6 | Cc1ccnc2nc(C(=O)Nc3cc(C(F)(F)F)ccc3N3CCCCC3)nn12 | 1.48% | 2.09% | 1.77%
7 | COc1c(C2CCN(CCCCNC(=O)c3ccc(-c4ccc(Cl)cc4)c(OCCN(C)C)c3)CC2)ccc2c1CCCC2 | 9.22% | 14.4% | 18.8%
8 | O=C(Cc1ccc(NC(=O)c2ccc(O)c(-c3cccc([N+](=O)[O-])c3)c2)cc1)NCCN1CCCCC1 | -0.19% | -1.26% | -0.03%
9 | CC(C)CCNC(=O)C1Cc2c([nH]c3cc(Cl)ccc23)C2(CCN(CCc3ccccc3)CC2)N1 (stereo unspecified) | 1.75% | 2.24% | 0.76%
10 | CC(CN(C)C)C(=O)Nc1ccc(-c2cccc(-c3nc4ccccc4[nH]3)c2)cc1 (stereo unspecified) | 5.14% | 4.81% | 8.05%
11 | CC(=O)c1cccc(NC(=O)NC2CCN(c3ccnc(Nc4ccc(F)cc4)n3)C2)c1 (stereo unspecified) | -1.36% | -0.93% | -0.03%
12 | CN(C)CCCNc1ncnc2c1[nH]c1ccc(Cl)cc12 | 1.91% | 3.62% | 1.6%
13 | CC(C)CNCc1ccc(-c2ccc(CN(CCCN3CCN(C)CC3)C(=O)/C=C/c3ccccc3)cc2)cc1 | 8.73% | 6.1% | 3.32%
14 | O=C(C=Cc1ccc(Cl)c(Cl)c1)NCCCCCN1CCC(CCCNC(=O)C2CC2c2ccccc2)CC1 (stereo unspecified) | 1.26% | 0.65% | 1.16%
15 | Cc1cccc(CN2CCCN(Cc3ccc(C(=O)Nc4ccc(C(C)(C)C)cc4)cc3)CC2)c1 | 1.47% | 1.6% | -0.38%
16 | Cc1cc(-c2ccc3c(c2)CCN(CCC2CCC(NC(=O)/C=C/c4ccc(F)cc4)CC2)CC3)on1 (stereo unspecified) | 4.44% | 2.66% | 4.41%
17 | CC(C)(C)Oc1ccc(C[C@@H]2NC3(C(=O)N(Cc4ccc(Cl)c(Cl)c4)c4ccccc43)C3C(=O)N(c4ccc(Br)cc4)C(=O)C32)cc1 (stereo partly specified) | 4.6% | 4.73% | 2.5%
18 | CCOC(=O)NOC(C(=O)O)c1ccccc1 (stereo unspecified) | 2.01% | -0.31% | 0.52%
19 | Cc1[nH]c(C)c(-c2ccc(Oc3cccc(Cl)c3)cc2)c(=O)c1Cl | 9.05% | 7.78% | 4.29%
20 | COc1ccc2nccc([C@@H](O)CN3CCC(NC(=O)C(c4cc5ccccc5o4)N4CCN(c5ccc(F)cc5)CC4)CC3)c2c1 (stereo partly specified) | 2.59% | 1.79% | 0.13%
21 | CC(C)CCCC(C)(C)NC[C@@H](O)[C@H](Cc1ccccc1)NC(=O)c1cc(NC(C)C)cc(N2CCCCS2(=O)=O)c1 | -0.83% | -1.58% | -3.27%
22 | Cc1c(-c2ccccc2)ccc2[nH]cc(CC#N)c12 | 1.56% | 3.54% | 0.3%
23 | NCc1ccc(CNCc2cccc(-c3ccc(-c4nc5cc(C(F)(F)F)ccc5[nH]4)cc3)c2)cc1 | 2.92% | 1.34% | 0.8%
24 | Cc1ccccc1C1CCN(C2CCC(NC(=O)/C=C/c3ccc(C(F)(F)F)cc3)CC2)CC1 (stereo unspecified) | 0.43% | 1.57% | 1.85%

Row | Compound | inhibition [1] | inhibition [2] | inhibition [3]
25 | N#Cc1ccc(N2CCN(Cc3ccc(-c4ccc(-c5nc6ccccc6[nH]5)s4)cc3)CC2)nc1 | 6.79% | 6.18% | 2.59%
26 | COc1cccc2c(N/N=C/c3cccc([N+](=O)[O-])c3)ccnc12 | 13.4% | 10.8% | 8.14%
27 | N#Cc1cccc(CN2CCCN(c3ccc(NC(=O)c4cccs4)cc3)CC2)c1 | 4.81% | 4.44% | 4.34%
28 | Cn1cc(CN2CCC(OC(c3ccccc3)c3ccc(Cl)cc3)CC2)cn1 (stereo unspecified) | 4.78% | 1.66% | -0.63%
29 | Cc1noc(C)c1CN1CCCN(c2ccc3c(c2)CCN(Cc2ccc(-c4ncc[nH]4)cc2)CC3)CC1 | 1.29% | 3.6% | 1.65%
30 | CCOC(=O)C(C)(C)Oc1ccc(C(=C2CC(C)(C)CC(C)(C)C2)c2ccc(O)cc2)cc1 | 4.11% | 2.31% | 3.56%
31 | O=C(Nc1ccc(Br)cc1)Nc1ccc(Cn2ncc(N3CCCNCC3)c(Cl)c2=O)cc1 | -2.08% | 0.01% | 2.81%
32 | OCCN1CCN(C(=S)Nc2ccccc2)CC1 | 4.19% | 3.14% | 3.02%
33 | Cc1cc(NC(=O)NCCN2CCC(NC(=O)c3ccc(Cl)cc3)CC2)c2ccccc2n1 | 1.7% | 1.76% | 2.94%
34 | CCCCCCN1CCC(NCc2cccc([N+](=O)[O-])c2)CC1 | 3.72% | 5.68% | 4.96%
35 | CCCCN(Cc1cccc(C(F)(F)F)c1Cl)c1ccc(C(O)(C(F)(F)F)C(F)(F)F)cc1 | 7.39% | 6.7% | 6.39%
36 | COc1cc2nc(SCCCC#N)n(C3CCCCCC3)c(=N)c2cc1OC | 7.27% | 5.84% | 2.84%
37 | CC(=O)N1N=C(c2cccs2)Sc2c1nc(-c1ccc(Cl)cc1)n2C(C)=O | 11.9% | 12.2% | 11.9%
38 | O=C(NCCNc1ccnc2cc(Cl)ccc12)c1ccccc1F | -1.91% | 1.06% | -0.19%
39 | Nc1nc(Nc2cccc(O)c2)nc2ccccc12 | 6.67% | 9.29% | 1.22%
40 | COc1ccc(S(=O)(=O)Nc2cc(C)cc(Br)c2OC)cc1N1CCN(C(=O)C(Cl)(Cl)Cl)CC1 | 0.75% | 0.79% | -0.68%
41 | COc1ccc(CNC2Cc3ccccc3C2)cc1-c1ccc(OC)c(S(=O)(=O)NCCN2CCCC2)c1 | 1.59% | 1.67% | -1.29%
42 | COc1ccc2c(=NN=Cc3cccnc3)cc(C)[nH]c2c1 | 1.93% | 0.44% | 1.52%
43 | COc1cc(CCCON2C(=N)N=C(N)NC2(C)C)cc(OC)c1OC | 1.04% | -0.26% | 1.06%
44 | O=C(Nc1cccc(-c2ccc(-c3nc4cc(F)ccc4[nH]3)cc2)c1)Nc1ccc(Cl)c(Cl)c1 | 5.5% | 2.93% | 5.84%
45 | CCNC(=O)c1ccc(-n2nc(C)cc2-c2ccccc2)cc1 | 2.66% | 3.31% | -0.67%
46 | Oc1ccc(OCc2ccccn2)cc1 | 3.05% | 6.09% | 4.04%
47 | CCN(CCCN1CCCCC1)c1cc(C)nc(Nc2ccc(C(F)(F)F)cc2)n1 | 3.6% | 3.63% | 3.9%
48 | CN1CCN(Cc2c(O)ccc3c(=O)c(Oc4ccc(C(C)(C)C)cc4)c(C(F)(F)F)oc23)CC1 | 70.7% | 74.1% | 46.6%

Row | Compound | inhibition [1] | inhibition [2] | inhibition [3]
49 | O=C(Nc1cccc(CN2CCCN(Cc3ncc[nH]3)CC2)c1)c1cc2ccccc2s1 | 3.43% | 5.48% | 3.3%
50 | COc1ccc(-n2cc(CNCCCn3ccnc3)c(-c3cccc(F)c3)n2)cc1 | 1.74% | 2.48% | -5.03%
51 | CN(C)CCOc1cc(NC(=O)Nc2ccc(Oc3ccccc3)cc2)ccc1I | 1.79% | 1.64% | -1.47%
52 | COc1ccccc1/C=C/C(=O)N(C)C1CCN(CCCCCNC(=O)/C=C/c2ccc(Cl)c(Cl)c2)CC1 | 4.19% | 2.77% | 5.48%
53 | COc1ccc(Nc2ncc(OC)c(Nc3ccccc3C(N)=O)n2)cc1N1CCN(C)CC1 | 17.6% | 21.9% | 7.83%
54 | COc1cccc(N(CCCN2C(=O)c3cccc4cccc(c34)C2=O)C(=O)c2ccccc2C)c1 | 5.96% | 7.4% | 0.69%
55 | CCOc1ccccc1C1C(C(=O)C(C)(C)C)N2c3ccc(Br)cc3C=CC2C12C(=O)c1ccccc1C2=O (stereo unspecified) | 72.3% | 76.5% | 57.1%
56 | N#Cc1ccc2c(c1)CCN(CCC1CCC(NC(=O)/C=C/c3c[nH]c4ccc(F)cc34)CC1)CC2 (stereo unspecified) | 0.97% | 3.57% | 2.6%
57 | Cn1cnnc1Sc1ccc(CN2CCOc3ccc(C4=CCCCC4)cc3C2)o1 | 0.65% | 1.97% | 1%
58 | CCC(CC(NCCCCNC(=O)c1ccc(NC(=O)c2ccc(Cl)cc2)cc1)c1ccccc1)c1ccccc1OC (stereo unspecified) | 1.72% and 1.8% | 1.83% and 1.71% | 1.46% and -1.08%
59 | Cc1cc(=NN=Cc2ccc(Cl)cc2)c2cccc(C)c2[nH]1 | 10.4% | 9.15% | 6.63%
60 | c1ccc(CN2CCC(NCc3ccc(-c4cncc5ccccc45)cc3)CC2)cc1 | 0.33% | -2.18% | 3.84%
61 | N#Cc1ccc(CN2CCC(Oc3ccc(NC(=O)c4ccccc4)cc3Cl)CC2)cc1 | 0.83% | -1.16% | 1.28%
62 | COc1ccc(O)c(C(=O)c2cnc3c(c2)c(-c2ccc(F)cc2)c(C#N)c(=O)n3C)c1 | 8.74% | 6.89% | 4.94%
63 | COc1ccc(NC(=O)[C@H](Cc2ccccc2)Nc2cc(C)nc(NCCc3cccnc3)n2)cc1 | -0.56% | 1.12% | 1.34%
64 | O=C(Nc1cccc(C(F)(F)F)c1)Nc1cc(F)c(F)cc1Cl | 1.86% | 1.72% | 2.36%
65 | COc1ccc2nccc([C@@H](O)CN3CCC(NCc4ccc5c(c4)oc(=S)n5C)CC3)c2c1 | 2.25% | 5.5% | 1.46%
66 | CC(CN(C)C)C(=O)Nc1cccc(-c2ccc(-c3nc4ccccc4[nH]3)s2)c1 (stereo unspecified) | 9.63% | 9.45% | 3.78%
67 | Nc1ncc(-c2ccsc2)c2ccc(-c3ccc4cn[nH]c4c3)cc12 | 3.11% | 1.38% | 5.29%
68 | COc1ccc2c(c1)Nc1ccc(Cl)cc1C2N (stereo unspecified) | 3.78% | 1.62% | 0.48%
69 | CN(C)CCNC(=O)N1CCCN(c2ncnc3cc(-c4ccc(Cl)cc4)sc23)CC1 | -0.35% | -1.89% | 0.1%
70 | Cc1ccccc1NC(=O)NC1CCN(CCCCCNC(=O)/C=C/c2ccc(Cl)c(Cl)c2)CC1 | 1.77% | 2.24% | 1.9%
71 | CC(=O)Nc1ncc(C(=O)Nc2cccc(-c3ccc(-c4nc5ccccc5[nH]4)cc3)c2)s1 | 1.69% | 1.26% | 1.08%
72 | Oc1ccc(CCCc2cc(Oc3c(I)cc(CCc4ncc[nH]4)cc3I)ccc2O)cc1 | 1.08% | -0.28% | -1.55%
